Calls of active or inactive are those of the source. Rule for the calls: active = hit-call score of the fitted dose curve at least 0.9, where 1 is the maximum; inactive = score below 0.9.
target: Glycogen synthase kinase-3 beta (Homo sapiens) (UniProt P49841); assay: ERF_FR_ENZ_hGSK3b: Eurofins (ERF) Enzymatic Radiometric [Km ATP] KinaseProfiler LeadHunter Assay for human GSK3beta (GSK3B) CMGC Kinase
Protocol: ERF_FR_ENZ_hGSK3b is a biochemical, single-readout assay that uses extracted gene-proteins in a cell-free assay. Measurements were taken 1.5 hour after chemical dosing in a 96-well plate. See GSK3beta Human CMGC Kinase Enzymatic LANCE Assay [Km ATP], Cerep.ERF_FR_ENZ_hGSK3b is an assay component calculated from the ERF_FR_ENZ_hGSK3b assay. It is designed to measure enzyme activity using a type of enzyme reporter as detected by fluorescence intensity with LANCE technology.Data from the assay component ERF_FR_ENZ_hGSK3b was analyzed at the assay endpoint, ERF_FR_ENZ_hGSK3b, in the positive analysis fitting direction relative to DMSO as the negative control and baseline of activity. Using a type of enzyme reporter, loss-of-signal activity can be used to understand changes in enzymatic activity as they relate to gene GSK3B. To generalize the intended target to other relatable targets, this assay endpoint is annotated to the kinase intended target family, where the subfamily is serine/threonine kinase.
GSK3b (h) is incubated with 8 mM MOPS pH 7.0, 0.2 mM EDTA, 20 uM […](p) EDEEE (phospho GS2 peptide), 10 mM MgAcetate and [gamma-33P]-ATP (specific activity and concentration as required). The reaction is initiated by the addition of the Mg/ATP mix. After incubation for 40 minutes at room temperature, the reaction is stopped by the addition of phosphoric acid to a concentration of 0.5%. […]

Chain of Glycogen synthase kinase-3 beta (Homo sapiens) (P49841 whole entry, looked up): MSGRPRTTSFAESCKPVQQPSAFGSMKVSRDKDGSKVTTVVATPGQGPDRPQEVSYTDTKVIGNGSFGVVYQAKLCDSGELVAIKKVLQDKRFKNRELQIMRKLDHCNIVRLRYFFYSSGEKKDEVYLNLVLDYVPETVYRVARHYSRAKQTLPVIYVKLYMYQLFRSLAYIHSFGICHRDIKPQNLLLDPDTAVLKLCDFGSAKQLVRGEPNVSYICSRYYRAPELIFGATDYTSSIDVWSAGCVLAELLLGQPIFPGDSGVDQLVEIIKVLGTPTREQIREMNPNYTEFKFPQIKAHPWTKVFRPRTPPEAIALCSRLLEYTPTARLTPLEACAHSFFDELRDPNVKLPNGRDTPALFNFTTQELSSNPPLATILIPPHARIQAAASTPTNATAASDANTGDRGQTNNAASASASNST

| Structure (SMILES) | AC50 |
| --- | --- |
| O=C(/C=C/c1ccc(O)cc1)CC(=O)/C=C/c1ccc(O)cc1 | 2.14 µM (active) |

— PubChem BioAssay AID2284092 (EPA ToxCast)
